Experimental findings from PubChem BioAssay AID2685 (National Center for Advancing Translational Sciences (NCATS), 2010) are described below.

Each structure is given as a SMILES string. The campaign covered roughly 320,000 compounds. About 2,100 (0.66%) were called active. Not shown: some 53% with an inconclusive outcome. Calls follow the shape of the dose curve; as a rule, active = well fitted inhibition curve with a large enough effect in the signal ratio, with a control signal flat (not every such curve was filed as active); inconclusive = small, poorly fitted or top-dose-only effect, or effect the other way, or a change in a side signal; inactive = flat fitted curve, though single readings scatter; the % refers to the signal ratio. The full list was thinned out, with actives kept by preference.
Potency is read from the fitted curve at half-maximal effect.

This assay in a line: qHTS Assay for Lipid Storage Modulators in Drosophila S3 Cells.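 As to cell number change: cells counted by Cell Tracker Red CMTPX staining in the red channel.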 As to lipid storage change, negative = inhibition: % is scaled to controls: 0 for no effect and ±100 for the full control effect. The settings on record: BODIPY lipid droplet fluorescence, 18-24 h, cells fed with added oleic acid; cell number change: measured here: cell count max response; series mostly up to 46.1 µM; lipid storage change, negative = inhibition: at the top concentration. The procedure, abridged:
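Drosophila S3 cells got compounds at several concentrations plus oleic acid (400 uM solution). Laser-scanning cytometry with 488 nm excitation read lipid droplets at 500-530 nm and cells at 575-640 nm. Percent activity was relative to 20 uM Triacsin C.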
For orientation: qHTS replaces the single test concentration by a dilution series.
On to `CCOC(=O)C1CCCN(C(=O)c2ccc3nc(-c4cccc(OC)c4)oc3c2)C1` (configuration not stated), for which the “lipid storage change, negative = inhibition” value was -19.1% (inactive) and the cell number change is 6.9%.
On to `COc1cccc(NC2=NC3(CCCCC3)N=C(N)N2)c1`, for which the Potency is 6.51 µM (active) and the cell number change is 5.89%.
Take `O=C(Cc1ccccc1)NCC(=O)N/N=C/c1cccs1`: the outcome was inactive.
In the case of `CC(=O)COc1nc2c(c(-c3ccco3)c1C#N)CCc1ccccc1-2`, the “lipid storage change, negative = inhibition” value was -0.398% (inactive) and the cell number change is 7.55%.
Consider `COc1nc(OC)nc(N2CCC(C(=O)Nc3cccc4c3CCCC4)CC2)n1`, for which the “lipid storage change, negative = inhibition” value was 20.9% (inactive) and the cell number change is -6.45%.
For the compound `COc1ccc(CC(=O)OCC(=O)Nc2ccc3c(c2)OCCO3)cc1OC`, the “lipid storage change, negative = inhibition” value is 3.05% (inactive) and the cell number change amounted to 3.44%.
Taken in the same sequence, the figures for `CCN(CC)S(=O)(=O)c1ccc(C(=O)/C=C/c2ccc(-c3ccc([N+](=O)[O-])cc3)o2)cc1` were -2.16% (inactive) and 6.91%.
Taken in the same sequence, the figures for `COC(=O)COc1ccc(NC(=O)Cn2nc(-c3ccccc3)c3ccccc3c2=O)cc1` were -8.81% (inactive) and 0.0736%.
Taken in the same sequence, the figures for `COc1ccc(-c2cn[nH]c2-c2ccc(OCC(=O)NN)cc2O)cc1OC` were 4.99% (inactive) and 12.9%.
In the case of `CCCn1c(N)c(C(=O)CSc2nnc(C3CC3)n2Cc2ccccc2)c(=O)[nH]c1=O`, the “lipid storage change, negative = inhibition” value was -10.4% (inactive) and the cell number change amounted to 7.78%.
Turning to `Cc1nn(C)c(Cl)c1C(=O)NCC(=O)NCc1ccccc1`, the “lipid storage change, negative = inhibition” value was -13.1% (inactive) and the cell number change was -13%.
On the same counts, the results for `CC[C@@H](C)[C@@H](C(=O)N1CCN(C(=O)OC(C)(C)C)CC1)n1cc(CCCN=C(NC(=O)OC(C)(C)C)NC(=O)OC(C)(C)C)nn1` are -15.3% (inactive) and -5.51%.
Taken in the same sequence, the figures for `COc1ccc(NC(=O)C2CCN(S(C)(=O)=O)CC2)cc1OC` were 16.9% (inactive) and 11.1%.
Taken in the same sequence, the figures for `CCOC(=O)C1Cc2ccccc2C(=O)O1` (configuration not stated) were -4.22% (inactive) and 3.62%.
`CC1(C)CC(=O)N(c2ccccc2)C1(C)O` (configuration not stated): the Potency was 0.164 µM (active) and the cell number change was 6.8%.
For the compound `Cc1ccc(NC(=O)CN2C(=O)NC(Cc3ccccc3)C2=O)cc1` (configuration not stated), the compound was called inactive and the cell number change amounted to 2.72%.
`CCOC(=O)NC(O)C(=O)c1ccc(F)cc1` (configuration not stated): the “lipid storage change, negative = inhibition” value was 1.22% (inactive).
`Cc1cc(OCC(=O)NCCCn2ccnc2)c2c(C)c(C)c(=O)oc2c1`: the Potency is 13 µM (active).
For `Cc1ccccc1S(=O)Cc1ccc(C(=O)NCCCN2CCCCC2)o1` (configuration not stated), the Potency was 4.11 µM (active) and the cell number change is -18.3%.
On to `CS(=O)(=O)N(CC(=O)Nc1ccccc1-c1ccccc1)c1ccccc1`, for which the “lipid storage change, negative = inhibition” value was 3.31% (inactive) and the cell number change worked out at 6.57%.
Regarding `O=C(CCCC(=O)OCC(F)(F)C(F)F)Nc1ccc(NC(=O)CCCC(=O)OCC(F)(F)C(F)F)cc1`, the call was inactive and the cell number change is 25.6%.
With `COc1ccc(CN2CCOCCOCCN(Cc3ccc(OC)cc3)CCOCCOCC2)cc1`, the “lipid storage change, negative = inhibition” value is -8.25% (inactive) and the cell number change was found to be 16%.
As to `Cc1cc(C)n(-c2nnc(C)n2/N=C/c2ccccc2O)n1`, the Potency is 18.4 µM (active) and the cell number change was -5.58%.
On to `O=C(CC(=O)N/N=C/c1ccc(Cl)cc1Cl)NCc1ccccc1`, for which the call was inactive and the cell number change was -3.68%.
With `O=C(CCn1nnc2ccccc21)OCC(=O)c1ccc([N+](=O)[O-])cc1`, the Potency is 0.731 µM (active) and the cell number change is 5.65%.
For the compound `CCc1cc2c(-c3ccccc3)cc(=O)oc2cc1OC(C)C(=O)NCC1CCC(C(=O)O)CC1` (configuration not stated), the compound was classed as inactive and the cell number change was found to be 17.8%.
With `O=C(O)c1cccnc1NC1CCCC1`, the Potency was 20.6 µM (active) and the cell number change was -16%.
Take `CC(C)Sc1nc2c(c(=O)[nH]c(=O)n2C)n1Cc1ccccc1`: the outcome was inactive.
For `CC1=C(C#N)C(NC(=O)C2CCCCC2)(C(F)(F)F)C(=O)N1` (configuration not stated), the “lipid storage change, negative = inhibition” value was 5.78% (inactive) and the cell number change amounted to 14.5%.
For `O=C(CN1C(=O)CCS(=O)(=O)c2ccccc21)Nc1cccc(F)c1`, the Potency is 23.1 µM (active) and the cell number change was 3.53%.
Turning to `CC(=O)NNC(=O)c1[nH]c2ccc(Cl)cc2c1-c1ccccc1`, the “lipid storage change, negative = inhibition” value is 24.7% (inactive) and the cell number change was determined as 19.7%.
For `COc1ccc(CCNC(=O)CN(Cc2ccc(Cl)cc2)S(C)(=O)=O)cc1OC`, the call was inactive and the cell number change is 5.74%.
With `Cc1nn(Cc2ccccc2)c(C)c1NC(=O)CCCn1nc([N+](=O)[O-])c(Cl)c1C`, the call was inactive and the cell number change was -5.3%.
In the case of `O=C(O)C1CCCN1S(=O)(=O)c1ccccc1` (configuration not stated), the “lipid storage change, negative = inhibition” value is -1.6% (inactive) and the cell number change is 14%.
Consider `CC(C)CCn1c(=O)c2sccc2n2c(CCCC(=O)N3CCC(N4CCCCC4)CC3)nnc12`, for which the call was inactive.
With `N#CCCNC(=O)Cn1c(COc2ccc(Cl)cc2)nc2ccccc21`, the “lipid storage change, negative = inhibition” value is 15% (inactive) and the cell number change was 6.47%.
On the same counts, the results for `CCOC(=O)N1CCN(C(=O)/C=C/c2c(C)nn(-c3ccc(F)cc3)c2Cl)CC1` are -7.33% (inactive) and -7.81%.
Taken in the same sequence, the figures for `CC(C)CC(NC(=O)c1ccccc1NC(=O)c1ccccc1)C(=O)O` (configuration not stated) were 0.37% (inactive) and -8.71%.
As for `O=C(c1ccc(F)cc1)N1CCN(S(=O)(=O)c2ccc(Br)cc2)CC1`, the compound was classed as inactive.
In the case of `COc1cccc(C(=O)Nc2ccc(C3CC3(Cl)Cl)cc2)c1` (configuration not stated), the lipid storage change, negative = inhibition was 15.6% [at 9.22 µM] (inactive).
For `COc1ccccc1NC(=O)CC1C(=O)Nc2ccccc2N1C(=O)c1ccccc1` (configuration not stated), the result was inactive and the cell number change is 5.14%.
On to `COc1ccc(C(=O)OCc2cc(C)ccc2C)cc1S(=O)(=O)N1CCCC1`, for which the Potency is 0.082 µM (active) and the cell number change is -10.2%.
As to `COc1ccc(CNC(=O)CSc2n[nH]c(N)n2)cc1`, the compound was classed as inactive and the cell number change is 2.63%.
Regarding `COc1ccc(C=O)cc1Oc1nc(Cl)ncc1F`, the “lipid storage change, negative = inhibition” value is 21.6% (inactive) and the cell number change turned out to be 5.61%.
Taken in the same sequence, the figures for `Cc1nn(C)c(=S)n1-c1ccc(Cl)cc1` were -1.67% (inactive) and 4.59%.
Taken in the same sequence, the figures for `CCN1C(=O)N(c2ccc(C(C)=O)cc2)S(=O)(=O)c2ccccc21` were 20.2% (inactive) and 7.75%.
`COc1ccc(N2CCN(C(=O)C3CCN(S(=O)(=O)c4ccc5c(c4)oc(=O)n5C)CC3)CC2)cc1`: the compound was classed as inactive.
Regarding `Cc1cc(C(=O)Nc2cccc(NC(=O)c3ccco3)c2)ccc1[N+](=O)[O-]`, the Potency was 1.84 µM (active) and the cell number change amounted to -29.7%.
As for `O=S(=O)(/N=C(/Nc1ccccc1F)c1ccccc1)c1ccccc1`, the compound was called inactive.
`COc1ccc(-n2c(C)cc(C(=O)NC3CCCCC3)c2C)cc1`: the “lipid storage change, negative = inhibition” value was -14.2% (inactive) and the cell number change came to -26.1%.
For `Cc1cccc([C@@H]2[C@@H]3C(=O)N(Cc4ccccc4)C(=O)[C@@H]3[C@]3(C)C(=O)N(c4cccc(Cl)c4)C(=O)N23)c1`, the compound was called inactive and the cell number change is -9.71%.
On to `O=c1nc(-c2ccccc2)cc(C(F)(F)F)[nH]1`, for which the “lipid storage change, negative = inhibition” value is -9.25% (inactive) and the cell number change was -9.42%.
For the compound `CCOc1ccc(CN(C)C(=O)[C@H](Cc2ccccc2)NC(=O)OCc2ccccc2)cc1OC`, the Potency is 8.2 µM (active) and the cell number change was 6.3%.
For `COCCNC(=O)c1cccc2c1-c1ccccc1C2=O`, the “lipid storage change, negative = inhibition” value is -7.63% (inactive) and the cell number change is -10.2%.
On to `CC(O)CNC12CC3CC(CC(C3)C1)C2` (configuration not stated), for which the “lipid storage change, negative = inhibition” value is -12.7% (inactive).
On the same count and under the same terms, the same measure for `CC(NC(=O)c1cccc(N(C)C)c1)c1ccc(-n2ccnc2)cc1` (configuration not stated): -3.06% (inactive).
Regarding `COc1cccc(C2/C(=C(/O)c3ccncc3)C(=O)C(=O)N2CCCN(C)C)c1` (configuration not stated), the Potency was 6.51 µM (active) and the cell number change was 2.93%.
For `COc1ccc(NC(=O)c2cccc(N3C(=O)C4C5C=CC(C5)C4C3=O)c2)c(OC)c1` (configuration not stated), the compound was classed as inactive and the cell number change is -15.9%.
For the compound `CC(Oc1cc2oc(=O)c3c(c2cc1Cl)CCC3)C(=O)NCCN1CCOCC1` (configuration not stated), the “lipid storage change, negative = inhibition” value is -12.3% (inactive) and the cell number change was 9.27%.
